Consider eleven compounds from PMC8159961, “Exploring protein hotspots by optimized fragment pharmacophores” (Nature Communications, 2021).

This experiment addresses thrombin (human, UniProt P00734). Briefly: primary screen, binary call; higher = more effect of the substance. Also noted: screenings were carried out in duplicate in one independent experiment. The conditions noted are these: 200 µM. How it is done:
Protease inhibitory assays were performed in transparent microtiter plates in a final volume of 200 µL with the use of chromogenic substrates. The reaction rates in the absence and in the presence of the inhibitor were measured; screenings were carried out in duplicate in one independent experiment and Ki values were determined in triplicate in two independent experiments.
As to `c1ccc2sc(N3CCNCC3)nc2c1`, the Thrombin was 0 (inactive).
Consider `O=C(O)c1cnc(-c2ccccc2)s1`, for which the Thrombin was 1 (active).
For `COc1ccccc1CC1CCNCC1.Cl`, the Thrombin was 0 (inactive).
As to `O=c1ccc2c([nH]1)CCCC2`, the Thrombin is 0 (inactive).
Take `COc1ccccc1C1CCNCC1`: the Thrombin was 0 (inactive).
Consider `O=C(c1ccncc1)N1CCNCC1`, for which the Thrombin is 0 (inactive).
With `Cc1cc(-c2ccccc2)n[nH]1` the figure was 0 (inactive); with `Cc1cc(N)no1`, 0 (inactive); with `Oc1cnc(-c2ccccc2)nc1`, 0 (inactive).
Turning to `O=C1CNCCN1c1ccccc1`, the Thrombin was 0 (inactive).
Take `O=C1NC(=O)/C(=C\c2cccs2)N1`: the Thrombin is 0 (inactive).
